# In PubChem BioAssay (NCI):
# This is part of a sample that, as a whole, favours compounds with a hit. Of some 79,000 tested, about 15% had one in any assay. Values without a mark were called inactive. Active and inactive are the calls of the source. Rule as the data show it: active = growth inhibition above about 70%; inactive = the rest.
# How the values were obtained:
# [1] = NCI Yeast Anticancer Drug Screen. Data for the rad50 strain (AID 155);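 also: 0% = growth of vehicle-only cultures of the same strain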; conditions: S. cerevisiae rad50 strain growth inhibition; at 50.0 µM; stronger effect = higher value
# Outline: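 Cells are treated with compound, grown, and their growth is then scored against vehicle-only cultures of the same repair-deficient yeast strain.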
# [2] = NCI Yeast Anticancer Drug Screen. Data for the mec2-1 strain (AID 157); conditions: S. cerevisiae mec2-1 strain, at 50.0 µM, stronger effect = higher value
# Outline: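 Cells of the genetically defined mec2-1 yeast strain are incubated with test compound. Inhibition of growth is calculated against vehicle-treated controls.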
# [3] = NCI Yeast Anticancer Drug Screen. Data for the sgs1 mgt1 strain (AID 161);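 also: 0% = growth of cultures given vehicle only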; conditions: S. cerevisiae sgs1 mgt1 strain, at 50.0 µM, stronger effect = higher value
# Outline: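 Mutant yeast exposed to compound; growth scored against vehicle-only wells.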
# [4] = NCI Yeast Anticancer Drug Screen. Data for the cln2 rad14 strain (AID 165);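 also: 0% = growth equal to vehicle treated cultures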; conditions: S. cerevisiae cln2 rad14 strain, at 50.0 µM, stronger effect = higher value
# Outline: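 The screen exposed genetically defined yeast (cln2 rad14) to test compounds and scored growth inhibition relative to vehicle-treated controls.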
# [5] = NCI Yeast Anticancer Drug Screen. Data for the bub3 strain (AID 167); conditions: S. cerevisiae bub3 mutant strain, at 50.0 µM, stronger effect = higher value
# Outline: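 Part of a panel of yeast mutants defective in DNA damage repair or cell cycle regulation. Each strain is grown with compound, and inhibition is calculated relative to solvent-treated cultures.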
# [6] = NCI Yeast Anticancer Drug Screen. Data for the mlh1 rad18 strain (AID 175); conditions: S. cerevisiae mlh1 rad18 strain growth inhibition; at 50.0 µM; stronger effect = higher value
# Outline: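 Compound-treated yeast growth, normalised to vehicle controls. Strain bears defined DNA repair mutations.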
SMILES,growth inhibition [1],growth inhibition [2],growth inhibition [3],growth inhibition [4],growth inhibition [5],growth inhibition [6]
FC(F)(F)C1=NCCN1,-0.5%,-11.1%,-2.85%,11.4%,-2.45%,-10.3%
CC1(C)OP2(O)(OC(C)(C)c3ccccc32)c2ccccc21,31.1%,5.6%,12.3%,1.8%,6.85%,24.1%
COc1c(Cl)cc(Cl)cc1C(c1cc(Cl)cc(Cl)c1OC)C(Cl)(Cl)Cl,-3.25%,-6.1%,4.6%,-5%,-3.6%,7.1%
O=C(NC12CC3CC(CC(C3)C1)C2)C(O)C(O)C(O)C(O)CO (configuration not stated),-16.6%,-1.75%,20.1%,0.9%,5.6%,2.65%
OCC12OCC(O1)C(O)C(O)C2O (configuration not stated),-14.6%,2.2%,1.35%,-9.35%,-4.05%,-16.8%
CSc1nc2ccc(N=Cc3ccccc3O)cc2s1,-25.5%,-8.25%,-5.7%,-12.6%,17.7%,-13.4%
CCOC(=O)c1cnc2cc(C)cc(C)c2c1Nc1ccc2c(c1)OCO2,-8.15%,-4.65%,-12.3%,-36%,5.45%,-2.9%
Clc1ccc(-c2nnc(-c3ccc(Cl)c(Cl)c3)o2)cc1Cl,0.25%,9.95%,17.8%,-30.5%,-10.9%,22.9%
COC1(OC)C2(Cl)C(Cl)=C(Cl)C1(Cl)C1CCCCC12 (configuration not stated),12.7%,11.1%,15.5%,-57%,-5.15%,2.3%
CC(O)C(O)C(O)C(O)C#N (configuration not stated),20.6%,18%,12.2%,11%,0.15%,10.1%
CCOc1cc2c(cc1O)CC[C@@H]1[C@@H]2CC[C@]2(C)C(OS(=O)OC3CC[C@@H]4[C@H]5CCc6cc(O)c(OCC)cc6[C@@H]5CC[C@@]34C)CC[C@@H]12 (some centres not stated),-12.8%,0.25%,4.8%,26.7%,18.6%,-15.5%
O=C(NCCc1ccccc1)[C@H]1CCCC[C@@H]1CCO,19.4%,0.85%,-31.9%,0.4%,-39.8%,-28.6%
c1ccc(SCCCCSc2ccccc2)cc1,17.1%,5.05%,-2.55%,-38%,14.1%,43%
CN1c2ccccc2N(C)C2C1N(C)c1ccccc1N2C (configuration not stated),-38.9%,-28.4%,-12.4%,-1.8%,-19.9%,-36.1%
CC(C)NCC1CCCO1 (configuration not stated),-6.65%,-23.2%,-16.4%,4.9%,-5.7%,-7.85%
CCN(CC)CCNc1ccc(C)c2sc3ccc(N)cc3c(=O)c12,30.3%,18.1%,8.9%,28.3%,-0.35%,19.8%
CCC(C)NC(=O)/C=C/c1ccccc1 (configuration not stated),31.9%,17.1%,14.4%,12.4%,-1.1%,6.65%
COc1ccc(/C=C2\NC(=O)NC2=O)cc1Br,11.8%,10.4%,2.65%,7%,9.1%,8.5%
CC1=COCCO1,-9.9%,-9.35%,-9.35%,6.85%,12.7%,0.5%
CCOC(=O)C1=C(C)N(NC(N)=O)C2(N)N(NC(N)=O)C(C)=C(C(=O)OCC)C12C#N (configuration not stated),-6.95%,21.9%,17.6%,4.3%,10.6%,-12.1%
O=C(O)c1ccc(C2C(=O)N[C@@H]3CCC[C@H]23)cc1 (some centres not stated),-33%,-5.75%,-22.1%,6.05%,-12.9%,-32.1%

SMILES,growth inhibition [1],growth inhibition [2],growth inhibition [3],growth inhibition [4],growth inhibition [5],growth inhibition [6]
CCOC(=O)NC(=O)CC#N,-5.5%,-29.8%,13.4%,5.05%,-4.2%,10.7%
CCCCC(/C=C\C(=O)O)CC (configuration not stated),29.7%,-6.1%,-11.8%,5.05%,5.75%,14.4%
NC(=O)N/N=C/c1ccc([N+](=O)[O-])s1,-29.6%,-0.8%,1.8%,-39%,-6.9%,-8.5%
Cc1cccc(-c2cc(=O)c3cccnc3[nH]2)c1,2.05%,-1.45%,9.35%,4.05%,-13%,1.25%
COc1ccc(C(=O)c2ccc(Cl)s2)cc1,8.4%,-4.85%,22.4%,-13.2%,21%,5.1%
CC1(C(=O)O)C(=O)Oc2c1c1ccccc1c1ccccc21 (configuration not stated),15.3%,10.7%,0.75%,10.8%,16.3%,27.5%
O=[N+]([O-])c1ccc(/C(=C/c2ccc(Cl)cc2Cl)S(=O)(=O)C(Cl)Cl)o1,98.3% (active),98.8% (active),99.1% (active),99.1% (active),98.2% (active),98% (active)
COc1ccc(-c2cc(=O)c3c(O)c(OC)c(O)c(OC)c3o2)cc1OC,-0.4%,-37.5%,5.1%,5.15%,29.7%,20%
O=C(O)C1Cc2c([nH]c3ccccc23)C(c2ccccc2)N1 (configuration not stated),1.3%,11.1%,10.8%,-56.6%,-16.8%,14.4%
CCOC(=O)/C(=C(/C)N=Cc1ccccc1[N+](=O)[O-])C(NN=O)c1ccccc1[N+](=O)[O-] (configuration not stated),11.9%,4.85%,-9.55%,8.5%,-5%,17.8%
CCOc1ccccc1NC(C)=O,-6.5%,6.1%,2.2%,-13.4%,-14.6%,-0.75%
O=C(Oc1ccccc1)C(Cc1ccccc1)NC(=O)C(F)(F)F (configuration not stated),4.6%,7.7%,-4.8%,1.5%,5.85%,-37.4%
Cc1ccc(S(=O)(=O)NC(CCC(=O)NN)C(=O)NN)cc1 (configuration not stated),9.55%,7.2%,-15.2%,5.95%,-1.8%,-43.4%
CCCCCCCCCCCCCCCCCCOc1c(Cl)c(Cl)c(Cl)c(Cl)c1Cl,15.1%,-1.55%,-8.25%,-25.9%,-7.4%,-8.1%
CCOC(=O)N1OC2C=CC1CC2 (configuration not stated),-7.45%,-9.45%,-12.1%,11.8%,3.45%,15.1%
COc1ccc(OC)c(CC(N)=O)c1,-5.5%,4.6%,-0.9%,-23.8%,21.4%,-8.85%
CCOc1ccc(NC(=S)N/C=C(/C#N)C(N)=O)cc1,-13.6%,-26.4%,-15.3%,-14.2%,-16.9%,-3.5%
O=C(NCc1ccccc1)NCc1ccccc1,-25.5%,-0.65%,-2.5%,-13.8%,-18.4%,-4.5%
CCC1(C)C=Cc2c(cc(OC)c3c(=O)c4ccccc4n(C)c23)O1 (configuration not stated),-21.8%,-27.4%,-33.8%,-19.6%,4.05%,-26.4%
C/C(CC(=O)c1ccccc1)=C1\C(=O)NN(c2ccccc2)C1=O,60.5%,47.5%,67.7%,56.9%,64.6%,60.1%
CCOC(=O)CCC(C(=O)OCC)C(C)C(=O)OCC (configuration not stated),-25.4%,-19.1%,-25.8%,-11.7%,4.1%,-15.2%
